High-throughput results: PubChem, Center for Chemical Genomics, University of Michigan
HIV TAR-Tat: TAR RNA-Tat peptide displacers, HIV-1, primary screen, biochemical, FRET, FAM/TAMRA-labeled Tat; AID 1259389, 2018; HIV-1 TAR RNA, Tat peptide displacement FRET; stronger effect = higher value; z-score (concentration not given with the values); hit rate 0.6% among 100,000; active = z-score of 3 or more in at least 2 runs
CDC25B CDK2 inh: primary biochemical HTRF screen for blockers of M-phase inducer phosphatase 2 binding to CDK2/cyclin A | P30305+P24941 | HTRF CDC25B-CDK2/CyclinA binding, anti-His/anti-Flag; stronger effect = higher value | z-score (concentration not given with the values) | hit rate 0.72% among 94,000 | AID 1259370, 2018; in the data active = z-score above about 3.2
Each line names hits and unclear results; the compound was inactive in the other large screens. An excerpt weighted towards active compounds, which were near 0.9% of everything screened.

O=S(=O)(c1ccc(F)cc1)N1CCN(Cc2ccc3c(c2)OCO3)CC1	CDC25B CDK2 inh 15.8
CCOC(=O)c1nn(-c2ccc(Cl)cc2)c(=O)c(C#N)c1C	none
CCCn1c2ccccc2c2nnc(SC(CC)C(=O)Nc3cc(C)on3)nc21 (stereo not given)	CDC25B CDK2 inh 17
Cc1c(CCOC(=O)C2C3CC4CC(C3)CC2C4)sc[n+]1CC(=O)c1ccc(Br)cc1 (stereo not given)	CDC25B CDK2 inh 9.08 (no result: HIV TAR-Tat)
COc1ccc(Br)cc1C1CC(=O)N2CN(Cc3ccco3)CSC2=C1C#N (stereo not given)	none
COc1ccc(N2CSC3=C(C#N)C(c4ccc(Br)cc4)CC(=O)N3C2)cc1 (stereo not given)	CDC25B CDK2 inh 5.33
COc1ccc(N2CSC3=C(C#N)C(c4cccc(OC)c4)CC(=O)N3C2)cc1 (stereo not given)	CDC25B CDK2 inh 6.1
COc1ccc(S(=O)(=O)N2CCc3cc4cc(C)ccc4nc32)cc1OC	none
COc1ccc(Cl)c(Cn2c(NCCN)nc3c2c(=O)n(C)c(=O)n3C)c1	HIV TAR-Tat 3.6
Cn1c(C(F)(F)F)nnc1S(=O)(=O)Cc1ccc(-c2csnn2)cc1	CDC25B CDK2 inh 16 (no result: HIV TAR-Tat)
CC1=C(c2ccccc2)S(=O)(=O)NC1=NCCCN1CCN(C2CCCCC2)CC1	none
C(=C\c1nn2cnnc2s1)/c1ccco1	HIV TAR-Tat 21
Cc1ccccc1/C=C/c1nn2c(-c3ccoc3C)nnc2s1	none
O=C(CSc1ccc(-c2ccccn2)nn1)NCc1ccc2c(c1)OCO2	none (no result: CDC25B CDK2 inh)
O=C(O)CSc1cccc2cccc(C(=O)O)c12	none
O=C(Nc1ccc2c(c1)OCCO2)Nc1nc2ccccc2s1	none
Cc1nc(-c2ccccc2)sc1C(=O)Nc1sc(C)c(C)c1C#N	none
COc1ccc(Cl)c(Cn2cnc3c2c(=O)n(C)c(=O)n3C)c1	none (no result: HIV TAR-Tat)
CCc1nnc(NC(=O)CSc2nc3c(c(=O)n2-c2ccc(F)cc2)SC(C)C3)s1 (stereo not given)	none
Cn1c(O)c(C2=Nc3ccccc3SC(c3cccnc3)C2)c(=O)[nH]c1=O (stereo not given)	none
CSc1ccc(C2CC(=O)N3CN(c4cccc(C)c4)CSC3=C2C#N)cc1 (stereo not given)	CDC25B CDK2 inh 8.47
COc1ccc(C)cc1NS(=O)(=O)c1c(C)nc2scc(C)n2c1=O	none
CCCCCCCCCCCCCCCC(=O)OC[C@H](O)[C@H]1OC(=O)C(O)=C1O	HIV TAR-Tat 17.2 (no result: CDC25B CDK2 inh)
N=C1C(c2nc3ccccc3[nH]2)=C(O)CN1c1ccc(S(N)(=O)=O)cc1	HIV TAR-Tat 4.42
Clc1cccc(CSc2ccc(-c3ccncc3)nn2)c1	none (no result: CDC25B CDK2 inh)
CC(C)OC(=O)C(C(=O)C(F)(F)F)c1cc(NS(=O)(=O)c2ccccc2)c2ccccc2c1O (stereo not given)	none (no result: HIV TAR-Tat)
Cc1ccc(S(=O)(=O)Nc2cc(S(=O)(=O)c3ccc(C)cc3)c(O)c3cccnc23)cc1	none
O=C(CCc1nc(-c2ccccn2)no1)NCc1ccco1	none
Oc1c(CN2CCN(Cc3ccc4cccnc4c3O)CC2)ccc2cccnc12	HIV TAR-Tat 9.4
CC1(C)N([O-])C2=C(c3ccccc3C2=O)[N+](=O)C1(C)C	CDC25B CDK2 inh 17 (no result: HIV TAR-Tat)
CCC(C(=O)NCCC1=CCCCC1)n1nc(C)c2sc3ccccc3c2c1=O (stereo not given)	none
CN(C)C(CNC(=O)COc1ccc(Br)cc1)c1ccco1 (stereo not given)	none
COc1ccc(NC(=O)CSc2nnc(C)n3c2cc2occc23)cc1	none (no result: CDC25B CDK2 inh)
CCN1/C(=C/C2=CC(=O)CC(C)(C)C2)Sc2ccccc21	none
Cc1cccc(N2CSC3=C(C#N)C(c4ccccc4Cl)CC(=O)N3C2)c1 (stereo not given)	none
CCN1C(=O)C(O)(CC(=O)c2ccc(F)cc2)c2ccccc21 (stereo not given)	none
C=CCNC(=O)Nc1ccc2nc3c4ccccc4c4ccccc4c3nc2c1	CDC25B CDK2 inh 21 (no result: HIV TAR-Tat)
CC(=O)Oc1ccc(C)cc1C1OC(c2ccc(C)nc2)=NN1C(C)=O (stereo not given)	none (no result: CDC25B CDK2 inh)
O=C(CSc1nc2ccccc2c(=O)[nH]1)Nc1cccc(Cl)c1	none (no result: CDC25B CDK2 inh)
Cn1c(=O)c2c(-c3ccc(Br)cc3)n(-c3ccc4c(c3)nc(CO)n4C)cc2n(C)c1=O	CDC25B CDK2 inh 15
COc1cccc(C=Nc2ccccc2SCCC#N)c1O	CDC25B CDK2 inh 6.9 (no result: HIV TAR-Tat)
CO/N=C(/C(=O)N[C@@H]1C(=O)N2C(C(=O)O)=C(COC(C)=O)CS[C@H]12)c1csc(N)n1	none (no result: CDC25B CDK2 inh)
O=C(O)C1CCN(c2ncnc3sc4c(c23)CCC4)CC1	none (no result: CDC25B CDK2 inh)
COc1ccc(NS(=O)(=O)c2ccc3c4c(cccc24)C(=O)N3)cc1	none
CCn1cnc2cc(NCc3nc4ccccc4n3Cc3ccccc3)ccc21	CDC25B CDK2 inh 12.9
COc1ccc(CNc2cc(C)nc3c(-c4ccc(OC)c(OC)c4)c(C)nn23)cc1	none
COc1cc(C2CC(=O)N3CN(c4ccc(F)cc4)CSC3=C2C#N)ccc1O (stereo not given)	HIV TAR-Tat 29, CDC25B CDK2 inh 3.3
Cc1ccc(SCC(=O)OCc2cc(=O)n3ccsc3n2)cc1	none (no result: CDC25B CDK2 inh)
CCN1C(=O)c2ccccc2Sc2ccc(NC(=O)NCc3ccco3)cc21	none
CCCCC(=O)OC1=C(C(=O)OC)N(C(C)C)S(=O)(=O)c2ccccc21	none
Cc1ccc2c(C)nc(Nc3nc4c(c(=O)[nH]3)CCC4)nc2c1	CDC25B CDK2 inh 10.3 (no result: HIV TAR-Tat)
N#CC1=C2SCN(c3ccc(Cl)cc3)CN2C(=O)CC1c1ccccc1 (stereo not given)	CDC25B CDK2 inh 7.3
O=C(O)c1ccccc1N1C(=O)C2CC=CCC2C1=O (stereo not given)	none (no result: CDC25B CDK2 inh)
CC(C)n1cnc2nc(COc3ccc(NC(=O)COc4ccccc4)cc3)cc(=O)n21	none
O=C(O)c1ccccc1Sc1cc(C(=O)O)c(Sc2ccccc2C(=O)O)cc1C(=O)O	CDC25B CDK2 inh 15 (no result: HIV TAR-Tat)
COc1cccc(C2CC(=O)N3CN(c4ccc(N(C)C)cc4)CSC3=C2C#N)c1 (stereo not given)	CDC25B CDK2 inh 7.2
COc1ccc(C)cc1Nc1nc2ccc(Cl)cc2n2cnnc12	none
C=CCn1c(SCC(=O)c2ccc(Cl)cc2)nc2sc3c(c2c1=O)CCCC3	none
CC1(C(=O)NC2CCCC2)Cn2c(ccc2-c2ccco2)C(=O)N1Cc1ccco1 (stereo not given)	HIV TAR-Tat 3.7 (no result: CDC25B CDK2 inh)
Nc1c(S(=O)(=O)c2ccccc2)nnn1CC(=O)Nc1ccc(Cl)cc1	none (no result: HIV TAR-Tat)
O=C(c1ccc2c(c1)sc1nc(-c3ccc(F)cc3)cn12)N1CCc2ccccc21	none (no result: CDC25B CDK2 inh)
COc1cccc(C2N3CC4(C)CN2CC(c2ccccc2)(C3)C4=O)c1O (stereo not given)	HIV TAR-Tat 4.2
CC(C)Nc1cc(N2CCOCC2)c2noc3c2c1C(=O)c1ccccc1-3	HIV TAR-Tat 6.2
Cn1cnc2cc(NCc3ccco3)ccc21	CDC25B CDK2 inh 16.8
Cc1ccc(C(CNC(=O)c2cc(-c3cccs3)on2)N2CCN(C)CC2)o1 (stereo not given)	none
O=C(O)c1c[nH]c2c(ccc3ccccc32)c1=O	HIV TAR-Tat 9.3
CC(=O)NS(=O)(=O)c1ccc(NC(=O)CCN2C(=O)/C(=C/c3ccccc3)SC2=S)cc1	none (no result: HIV TAR-Tat)
CC(C)N(Cc1nc(-c2ccc(Cl)cc2)no1)C(=O)N1CCOCC1	none
CCS(=O)(=O)N1CCCC(C(=O)NCCCN2CCOCC2)C1 (stereo not given)	none (no result: CDC25B CDK2 inh)
CCCCc1ccc(-c2nnc(-c3ccc(CCCC)cc3)nn2)cc1	none (no result: HIV TAR-Tat)
